# In ChEMBL document CHEMBL3433997, “St. Jude Leishmania screening dataset” (2016):
# Molecular target: Glucose transporter (Leishmania mexicana) (UniProt O61059)
# Assay: ST_JUDE_LEISH: Cytotoxicity at 2uM final concentration against transgenic Leishmania Mexicana promastigotes LmGT2 that are glucose transport deficient and complemented with the L. Mexicana glucose transporter 2. Activity is measured by DNA content using SYBR green in vitro
# Type: functional
row,SMILES,inhibition [%]
1,OC(CNCc1ccccc1OCc1ccccc1)c1cccc(Cl)c1 (stereo unspecified),5.2
2,Cc1cccc2nc(-c3ccc(-c4cccc(CN5CCC(CCN6CCCCC6)CC5)c4)s3)[nH]c12,-3.24
3,CC(C)Cc1ccc(N2CCN(CCCCNC(=O)c3ccc(NC(=O)c4ccc(Cl)c(Cl)c4)cc3)CC2)cc1,0.21
4,O=C1NC(=O)C(c2ccc(Cl)cc2)=C1Nc1cccc(S(=O)(=O)C(F)(F)F)c1,1.48
5,Fc1ccc2c(NN=Cc3ccccc3F)ccnc2c1,0.43
6,Cc1cc(N[C@@H](Cc2ccccc2)C(=O)NCCOc2ccccc2)nc(NCCc2ccccn2)n1,3.94
7,CCN(CC)CCCC(C)N/C(=N\c1ccccc1Br)Nc1ccc(C#N)cc1O (stereo unspecified),-1.67
8,COc1ccccc1CNc1ncc(-c2ccsc2)c(-c2nccs2)n1,-0.05
9,CCc1ccc(NC(=O)N(CCCn2ccnc2)Cc2csc(-c3ccc(CNCc4ccccc4)cc3)n2)cc1,2.49
10,CN(C)CCN1CCN(CCCN2c3ccccc3Sc3ccc(C(F)(F)F)cc32)CC1,3.66
11,CCC(C(C)C)n1ccc2c3c(N)nc(N)nc3ccc21 (stereo unspecified),66.6
12,Cc1cccc2c1NC(=O)/C2=N/NC(=S)N(C)C,2.09
13,O=C(c1cc2cccc([N+](=O)[O-])c2[nH]1)N1CCC(CCN2CCC(c3c[nH]c4ccccc34)CC2)CC1,2.6
14,Cc1[nH]c(C)c(-c2ccc(-c3ccc(C(F)(F)F)cc3C(F)(F)F)nc2)c(=O)c1Br,0.14
15,Fc1ccc(CNc2ncc(-c3ccsc3)c(-c3nccs3)n2)cc1,0.95
16,CC(O)CNc1nc2ccccc2n1CC(=O)Nc1cccc(C(=O)Nc2cccc(C(F)(F)F)c2)c1 (stereo unspecified),4.48
